PubChem BioAssay (NCATS)
Results filed as inconclusive are left out. A number with no mark means an inactive call. The source made the active and inactive calls. Calls follow the shape of the dose curve; as a rule, active = well fitted cell-killing curve with a large enough effect; inconclusive = small, poorly fitted or top-dose-only effect, or effect the other way; inactive = no such curve, though single readings can be large or run the other way.

Assay: Viability qHTS for spleen associated tyrosine kinase inhibitor (SYKi) drug resistant MV4-11 cells (AID 1963824); also: nearly all actives have a fitted effect of over 35% in size
Details: SYKi-resistant MV4-11 viability, CellTiter-Glo, 72 h; series mostly up to 45 µM
Method in brief: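 CellTiter-Glo luminescence, read 10 min after reagent addition, reports viability after a 72 hr compound exposure. Cells are an MV4-11 line made resistant to SYK inhibition, seeded at 500 per well onto compound-containing plates.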
Potency is read from the fitted curve at half-maximal effect.

Row | SMILES | Potency | viability, % of control
1 | COc1cc(N2CCC(N3CCN(C)CC3)CC2)ccc1Nc1ncc(Cl)c(-c2c[nH]c3ccccc23)n1 | 0.0116 µM (active) | –
2 | Cc1ccc2[nH]c(=O)c(C3=NN(C(=O)CCC(=O)O)C(c4ccc(Br)cc4)C3)c(-c3ccccc3)c2c1 (configuration not stated) | 23.1 µM (active) | –
3 | Cc1ccccc1CN1CCn2c1nc1c(c2=O)CN(Cc2ccccc2)CC1 | inactive | –
4 | O=C(Nc1cccc([N+](=O)[O-])c1)c1cccc(S(=O)(=O)N2CCCCCC2)c1 | 6.51 µM (active) | –
5 | O=C(/C=C/c1ccccc1)OCC1=CC[C@@H]2C(C(=O)O)=CO[C@@H](O[C@@H]3O[C@H](CO)[C@@H](O)[C@H](O)[C@H]3O)[C@H]12 | inactive | –
6 | COc1cc2c(cc1OC)CC(=O)N(CCCNC[C@H]1Cc3cc(OC)c(OC)cc31)CC2 | 16.4 µM (active) | –
7 | CC1(C)CC[C@]2(C(=O)O[C@@H]3O[C@H](CO)[C@@H](O)[C@H](O)[C@H]3O)CC[C@]3(C)C(=CCC4[C@@]5(C)C[C@H](O)[C@H](O[C@@H]6O[C@H](C(=O)O)[C@@H](O)[C@H](O)[C@H]6O)[C@@](C)(CO)C5CC[C@]43C)C2C1 (some centres not stated) | – | 20.7% [at 9.25 µM]
8 | Cc1cc(Nc2nc(NC(C)c3ccc(F)cc3)c(C#N)cc2F)n[nH]1 (configuration not stated) | 0.461 µM (active) | –
9 | C/C=C/C=C/C(=O)OC1CC/C=C/C(O)C(O)C(CCC)OC1=O (configuration not stated) | inactive | –
10 | CC(=O)OC1C(O)CC2(C)C(CCC(C)C23Cc2c(O)cc(CO)c(C=O)c2O3)C1(C)C (configuration not stated) | 11.2 µM (active) | –
11 | O=C1/C(=C/c2ccc(O)c(O)c2)Oc2ccccc21 | 0.517 µM (active) | –
12 | COC(=O)c1ccnc(-c2cc(C(=O)NCCc3ccccc3)ccn2)c1 | inactive | –
13 | CN(C)CCCNc1c2ccccc2nc2c1[nH]c1ccccc12 | 0.731 µM (active) | –
14 | Cc1cc(CS(=O)(=O)c2ccccc2)cc(OCc2ccc(CN3CCCC3CO)cc2)c1 (configuration not stated) | 14.6 µM (active) | –
15 | CC1CCC2(C(=O)O)CCC3(C)C(=CCC4C5(C)CCC(O)C(C)(CO)C5CCC43C)C2C1(C)O (configuration not stated) | inactive | –
16 | C=C(C=O)[C@]1(O)C[C@@]2(C)C(=CC1=O)C=C[C@H](OC(=O)/C=C/C=C/[C@H](C)CC)[C@@H]2C | 0.796 µM (active) | –

Row | SMILES | Potency | viability, % of control
17 | COc1cc(/C=C/C(=O)OCC2OC(OC3(CO)OC(CO)C(O)C3O)C(O)C(O)C2O)ccc1O (configuration not stated) | inactive | –
18 | C/C=C1/CC2C(=O)Nc3cc(O)c(OC)cc3C(=O)N2C1 (configuration not stated) | 14.3 µM (active) | –
19 | Nc1nc(NCC2CCC(CNS(=O)(=O)c3cccc4ccccc34)CC2)nc2ccccc12 (configuration not stated) | 2.31 µM (active) | –
20 | CC(C)c1ccc(-c2cc(=O)c3ccccc3o2)cc1 | 13 µM (active) | –
21 | CC(C)c1c(O)ccc2c1CC[C@H]1C(C)(C)CCC[C@]21C | 16.4 µM (active) | –
22 | O=C(O)c1ccc(NC(=O)[C@H](CC2CCCC2)n2cnc(C(F)(F)F)c2)nc1 | 2.91 µM (active) | –
23 | CC(=O)OC1CC(=O)C2(C)C3CC4=C(OC(C)CC4=O)OC3(C)CCC2C1(C)C (configuration not stated) | inactive | –
24 | O=C(Nc1ccc(Cl)cc1)Nc1cccc(-c2cccc(N3CCCC3)n2)c1 | 14.6 µM (active) | –
25 | CC(=O)N[C@H](Cc1c[nH]c2ccccc12)C(=O)OCc1cc(C(F)(F)F)cc(C(F)(F)F)c1 | 23.1 µM (active) | –
26 | N#C/C(=C(\N)Sc1ccc(N)cc1)c1ccccc1C(F)(F)F | 7.31 µM (active) | –
27 | C[C@@H]1C[C@@H](O)[C@@]23CO[C@]2(CO)C[C@@H](O)CC3[C@@]12CC(c1ccoc1)OC2=O (some centres not stated) | inactive | –
28 | CN(C)CCNC(=O)c1cccn2c(=O)c3cc4ccccc4cc3nc12 | 0.422 µM (active) | –
29 | Cc1ccc(NS(=O)(=O)c2cc3c(cc2N(C)C)CCC(=O)N3)cc1C | 18.4 µM (active) | –
30 | C/C=C(\C)C(=O)O[C@@H]1CC2[C@@H](CC=C3C[C@@H](O[C@H]4C[C@H](OC)[C@H](O[C@H]5C[C@H](OC)[C@H](O[C@@H]6O[C@H](C)[C@@H](O[C@H]7C[C@H](OC)[C@H](O[C@@H]8O[C@H](CO)[C@@H](O)[C@H](O)[C@H]8O)[C@@H](C)O7)[C@H](OC)[C@H]6O)[C@@H](C)O5)[C@@H](C)O4)CC[C@@]32C)[C@@]2(O)CC[C@H](C(C)=O)[C@@]12C (some centres not stated) | – | 61.7% [at 9.25 µM]
31 | COc1ccc(F)cc1-c1cc(NC(=O)[C@@H]2CCCNC2)ncc1Cl | 0.103 µM (active) | –
32 | C=C1C(OC2OC(CO)C(O)C(O)C2O)CC2C(C)(C)C(O)CCC2(C)C1CC/C(C)=C\COC(=O)CC(=O)O (configuration not stated) | 5.44 µM (active) | –
